# Laboratory results published in PubChem BioAssay.
# Records with an inconclusive call do not appear. Activity calls are given as the source filed them. Unless noted, cut-off not given; nearly all actives show AC50 up to about 26 µM.
# What was measured:
# [1] = viability loss in pontine glioma line – cell-based, SU-DIPG-XXV, MIPE5.0, CellTiter-Glo, qHTS, dose response (AID 1347065); settings: CellTiter-Glo ATP luminescence;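 further: cells exposed to compound for 48 hours before ATP readout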
# [2] = JHH-DIPG-1 glioma cell viability, MIPE5.0 library, CellTiter-Glo luminescence, qHTS (AID 1347067); settings: JHH-DIPG-1 glioma viability, CellTiter-Glo ATP luminescence;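 further: cells exposed to compound for 48 hours before readout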
# [3] = P. berghei load reduction in hepatocytes – cell-based, HepG2, luciferase luminescence, HepG2 viability, primary screen (AID 624349; in the data active means parasite load remaining mostly below about 12%, no sharp cut-off; inactive means mostly above about 10%;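 further: 100% = mean of DMSO negative control wells on the same plate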); settings: P. berghei liver stage in HepG2, luciferase luminescence, concentration not given here; parasite load remaining: stronger effect = lower value; viability: measured here: HepG2 viability without parasites
# [4] = viability loss in pontine glioma line – cell-based, SU-DIPG-XIII, MIPE5.0, CellTiter-Glo, qHTS, dose response (AID 1347064; cut-off not given, nearly all actives have AC50 up to about 23 µM;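 on AC50: cells exposed to compound for 48 hours before the viability read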); settings: CellTiter-Glo ATP luminescence
# [5] = growth inhibition of DIPG cells – cell-based, MIPE5.0 library, qHTS (AID 1347068; cut-off not given, nearly all actives have IC50 up to about 30 µM); settings: SU-DIPG-XXV viability
# [6] = growth inhibition of DIPG cells – cell-based, MIPE4.0 library, CellTiter-Glo luminescence, qHTS (AID 1347066; cut-off not given, nearly all actives have AC50 up to about 30 µM;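 further: cells exposed to compound for 48 hours before readout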); settings: SU-DIPG-VI viability, CellTiter-Glo ATP luminescence
# [7] = viability loss with induced miR-34 in A549 – imaging, A549 dox-inducible miR-34, nuclei and caspase counts, primary screen (AID 1347080;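 active means compounds whose cell count with miR-34 switched on is under 0.7 times the count with it off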); settings: A549 miR-34 inducible, Hoechst nuclei count, 48 h
# [8] = MELAS cybrid and Rieske KO viability enhancers – cell-based, MELAS cybrids, Rieske KO mouse fibroblasts, CellTiter-Glo, primary screen (AID 1508586;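 active means mean z-score across replicates of 1.96 or higher in either the MELAS or the Rieske mutant cell line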;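 further: z relative to plate mean and SD of compound and empty wells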); settings: low glucose
# [9] = compounds altering HSF1 focus formation in cells – imaging, Selleck Cancer Library (AID 1347162; in the data active means plate-normalised HSF1 focus index below about 0.46); settings: human cells, HSF1 nuclear foci imaging, at 10 µM; SSMD: measured here: HSF1 foci SSMD mean; cell count: measured here: cell number; plate-normalised HSF1 focus index: stronger effect = lower value
smiles,measurement,setting,value
CN(C)CCCOc1ccc(-c2ccc3ncc4c(c3c2)n(C2CCOCC2)c(=O)n4C)cn1,AC50,[1],5.74 µM (active)
same,outcome,[2],inactive
COc1ccc2nc3n[nH]c(C)c3c(NCCOCCO)c2c1,parasite load remaining,[3],46.1% (inactive)
same,viability,[3],90.1%
same,outcome,[4],inactive
same,outcome,[2],inactive
Cc1nn(C)c2c1C(c1ccc(C(F)(F)F)cc1)C(C#N)=C(N)O2 (stereo not given),outcome,[4],inactive
same,outcome,[5],inactive
CN1CCC(COc2cnc(-c3cccc(Cn4nc(-c5cccc(C#N)c5)ccc4=O)c3)nc2)CC1,AC50,[1],26.3 µM (active)
same,outcome,[6],inactive
same,AC50,[2],29.5 µM (active)
O=C(c1c(F)ccc(NS(=O)(=O)N2CC[C@@H](F)C2)c1F)c1c[nH]c2ncc(-c3cnc(C4CC4)nc3)cc12,AC50,[1],10.5 µM (active)
Cc1nnn(C)c1-c1cnc2c3ccc(C(C)(C)O)cc3n([C@H](c3ccccc3)C3CCOCC3)c2c1,AC50,[1],0.372 µM (active)
same,AC50,[2],8.33 µM (active)
O=C(NCCCNc1nc(Nc2cccc(CN3CCOCC3)c2)ncc1C1CC1)C1CCC1,AC50,[1],7.42 µM (active)
Cc1cc(C)c2c(c1)[C@@H](N(Cc1cc(C(F)(F)F)cc(C(F)(F)F)c1)c1nnn(C)n1)CCCN2CC1CCC(C(=O)O)CC1 (stereo not given in full),AC50,[4],20.9 µM (active)
same,outcome,[5],inactive
same,fold change,"[7]; stronger effect = lower value, cell number ratio, induced over uninduced",0.938 (inactive)
same,fold change,[7]; measured here: relative caspase fold change +Dox/-Dox,0.636
same,cell count,"[7]; measured here: total cells with miR-34 induction, stronger effect = lower value",6920
same,cell count,[7]; measured here: total cells without miR-34 induction,7380
same,z-score,"[8]; MELAS cybrid survival, CellTiter-Glo 48 h, stronger effect = higher value",-0.009 (inactive)
same,z-score,"[8]; Rieske KO mouse fibroblast survival, CellTiter-Glo 72 h",-0.0411
Cc1cc(/C=c2/sc3nc4ccccc4n3c2=O)c(C)n1-c1ccccc1,AC50,[1],20.9 µM (active)
same,outcome,[6],inactive
same,outcome,[2],inactive
same,outcome,[5],inactive
same,SSMD,[9],3.08
same,cell count,[9],7030
same,plate-normalised HSF1 focus index,[9],1.18 (inactive)
O=C(Nc1cnccc1Cl)N1CCN(Cc2ccc3c(c2)OC(F)(F)O3)CC1,outcome,[4],inactive
same,outcome,[5],inactive
O=C1CSC(=O)N1C(CCc1ccncc1)COc1ccc(-c2cccc([N+](=O)[O-])c2)cc1 (stereo not given),AC50,[1],18.6 µM (active)
same,AC50,[2],18.6 µM (active)
NCCCC[C@H](NC(=O)[C@@H](NC(=O)[C@H](Cc1c[nH]c2ccccc12)NC(=O)[C@H](CCCCN)NC(=O)[C@H](CCCCN)NC(=O)[C@H](Cc1c[nH]c2ccccc12)NC(=O)[C@H](Cc1c[nH]c2ccccc12)NC(=O)[C@H](CCCCN)NC(=O)[C@@H](N)CCCCN)C(c1ccccc1)c1ccccc1)C(N)=O,AC50,[1],20.9 µM (active)
